The results in this text go back to PubChem BioAssay AID2551 (National Center for Advancing Translational Sciences (NCATS), 2010).

Each structure is given as a SMILES string. “And” between values parts separate entries of the source, which are not always exact repeats. Equal entries are not always repeated. Hit rate of the full screen: of about 310,000 compounds, about 17,000 (5.5%) were called active. Where a call stands in place of a potency, no number is given. Not shown: some 11% with an inconclusive outcome. This is one part of a sample in which actives are shown more often than they occur. Calls come from the whole dose curve; as a rule, active = well fitted inhibition curve with a large enough effect; inconclusive = small, poorly fitted or top-dose-only effect, or effect the other way; inactive = no such curve, though single readings can be large or run the other way. The source holds several records for some structures; these can differ, active in one and inactive in another.
Potency is the fitted concentration of half-maximal effect.

The experiment deals with Nuclear receptor ROR-gamma (Mus musculus) (UniProt P51450). Nature of the experiment: qHTS for inhibitors of ROR gamma transcriptional activity. Note: nearly all actives have a fitted effect of over 60% in size. The settings on record: Drosophila S2 Gal4-RORgamma UAS-luciferase reporter, 20 h; series mostly up to 53.6 µM. Put shortly: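 Compounds are pin-transferred onto Drosophila Schneider cells expressing a copper-inducible Gal4–ROR gamma transactivation domain fusion. After 1 hr, copper sulfate is added to 700 uM final; luciferase is read 20 hr later.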
Sequence of Nuclear receptor ROR-gamma (Mus musculus) (P51450 whole entry, looked up, the tested form may be a part): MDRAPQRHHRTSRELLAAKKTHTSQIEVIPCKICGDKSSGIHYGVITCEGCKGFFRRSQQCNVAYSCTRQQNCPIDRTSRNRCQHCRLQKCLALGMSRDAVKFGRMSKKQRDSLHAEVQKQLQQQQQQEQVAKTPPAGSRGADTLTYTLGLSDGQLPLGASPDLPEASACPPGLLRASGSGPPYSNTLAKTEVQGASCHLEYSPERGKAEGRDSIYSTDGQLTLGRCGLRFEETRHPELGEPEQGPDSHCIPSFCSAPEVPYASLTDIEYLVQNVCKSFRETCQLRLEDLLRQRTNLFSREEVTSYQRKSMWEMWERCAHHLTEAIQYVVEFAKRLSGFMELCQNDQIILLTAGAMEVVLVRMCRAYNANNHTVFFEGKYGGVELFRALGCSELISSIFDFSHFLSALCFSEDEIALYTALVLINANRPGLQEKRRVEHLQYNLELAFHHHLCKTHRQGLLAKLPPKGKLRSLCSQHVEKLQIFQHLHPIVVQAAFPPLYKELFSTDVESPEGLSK
Regarding `Cc1cc(=O)oc2c1ccc1ccccc12`, the Potency result is “inactive”.
Consider `Cc1cccc(C(=O)Nc2ccccc2C(=O)NCc2cccnc2)c1`, for which the Potency entry is “inactive”.
In the case of `CC1(C)Cc2cccc(OCC(=O)NCc3ccccc3)c2O1`, the Potency result is “inactive”.
Turning to `O=C(CN(Cc1ccc(Br)cc1)S(=O)(=O)c1ccccc1)NCc1ccncc1`, the Potency result was “inactive”.
Still for that read-out and setting: in the case of `COc1ccccc1-c1nnc(SCC(=O)Nc2cc(C)on2)o1` it was “inactive”; in that of `CCCCN(CCCC)CCCNC(=O)CN1C(=O)COc2ccc(S(=O)(=O)N3CCC(C)CC3)cc21`, “inactive”; in that of `CCCNC(=O)c1ccc(N2CCC3(CC2)CC(c2ccc(Cl)cc2)=NO3)c([N+](=O)[O-])c1`, “inactive”.
Regarding `Cn1c(COc2ccc(Cl)cc2)nc2ccccc2c1=O`, the Potency entry is “inactive”.
For the compound `Cc1cccc(N(CC(=O)Nc2ccc(-c3nc4ccc(C)cc4s3)cc2)S(C)(=O)=O)c1`, the Potency entry was “inactive”.
Regarding `CC1(C)Cc2c(sc(NC(=O)C(=O)N3CCOCC3)c2C#N)CO1`, the Potency result was “inactive”.
For `COc1ccccc1Cn1c(CO)nc2ccccc21`, the Potency result was “inactive”.
Still for that read-out and setting: in the case of `CCOC(=O)c1c(NC(=S)Nc2ccccc2)sc2c1CCN(C)C2` it was “inactive”.
With `O=C(NC(=S)Nc1ccccc1N1CCCCC1)c1ccc(F)cc1`, the Potency is 3.98 µM (active).
For the compound `COc1ccccc1N1CCN(S(=O)(=O)c2ccc3c(c2)NC(=O)CS3)CC1`, the Potency entry was “inactive”.
Same read-out and setting: in the case of `CN(Cc1cccnc1)C(=O)c1cc(COc2ccc3ncccc3c2)on1` it was 4.47 µM (active).
In the case of `Cc1ccccc1NC(=O)Cn1cc(C(=O)C2CC2)c2ccccc21`, the Potency entry was “inactive”.
Consider `Cc1ccc(-n2[nH]c(C)c(/C=N/N3C(=O)c4cccc5cccc(c45)C3=O)c2=O)cc1`, for which the Potency is 6.31 µM (active).
Same read-out and setting: in the case of `COc1cc(C(=O)OC2CCOC2=O)c([N+](=O)[O-])cc1OC` (configuration not stated) it was “inactive”; in that of `Cc1cccc(OCC(O)CN2CCN(S(=O)(=O)c3ccc(C)cc3C)CC2)c1` (configuration not stated), “inactive”.
Still for that read-out and setting: in the case of `Cc1cccc(C)c1NC(=O)CSc1nnc(-c2ccccc2)n1Cc1ccc2c(c1)OCO2` it was “inactive”; in that of `COc1ccc(C2/C(=C(/O)c3ccc4c(c3)CC(C)O4)C(=O)C(=O)N2Cc2ccncc2)cc1` (configuration not stated), “inactive”; in that of `COc1ccccc1CNC(=O)[C@@H]1CCCN1C(=O)[C@@H]1Cc2ccccc2CN1C(=O)OC(C)(C)C`, “inactive”.
As for `CCOC(=O)C1CCN(C(=O)C2CCCN(S(=O)(=O)c3ccc(OC)c(Cl)c3)C2)CC1` (configuration not stated), the Potency entry was “inactive”.
As to `O=C(NCCNc1ccc([N+](=O)[O-])cc1Cl)c1ccccc1F`, the activity change, negative = inhibition was -13.1% [at 1.91 µM] (inactive).
Take `CCCc1cc(C(=O)N2CCCC(CO)(CCCc3ccccc3)C2)n(C)n1` (configuration not stated): the Potency result was “inactive”.
Consider `Cc1cc(C2=NNC(=Nc3ccc(S(=O)(=O)N4CCOCC4)cc3)SC2)c(C)n1CC1CCCO1` (configuration not stated), for which the Potency entry was “inactive”.
Same read-out and setting: in the case of `Oc1ccc2ccccc2c1N=Nc1nccs1` it was 1.26 µM (active); in that of `CCOC(=O)[C@H]1[C@H]2COc3cc(OC)ccc3[C@@H]2N2C(=O)N(c3ccc(Br)cc3)C(=O)[C@@]12C`, “inactive”.
Still for that read-out and setting: in the case of `COc1cccc(/C=C/c2ccc3ccccc3n2)c1OC(C)=O` it was 2 µM (active).
As for `COc1ccc(NC(=O)CNC(=O)Cc2ccccc2)cc1OC`, the Potency entry is “inactive”.
On to `COc1ccc2ccccc2c1/C=N/NC(=O)c1cc(C)[nH]n1`, for which the Potency result is “inactive”.
Same read-out and setting: in the case of `COc1ccc(-c2cc(=O)c3c(O)cc(O[C@@H]4O[C@H](CO[C@@H]5O[C@@H](C)[C@H](O)[C@@H](O)[C@H]5O)[C@@H](O)[C@H](O)[C@H]4O)cc3o2)cc1O` it was “inactive”; in that of `CC1(C)C2CCC1(C)C(OC(=O)CCn1ccnc1)C2` (configuration not stated), 11.2 µM (active); in that of `COc1ccccc1NC(=S)N1CCC(NC(=O)C23CC4CC(CC(C4)C2)C3)CC1`, “inactive”.
With `NNC(=O)c1ccc(Cl)cc1Cl`, the Potency entry was “inactive”.
On to `CCC(C)C(=O)Nc1ccccc1N1CCN(c2ccc(F)cc2)CC1` (configuration not stated), for which the activity change, negative = inhibition is -20.4% [at 1.91 µM] (inactive).
Regarding `NS(=O)(=O)c1ccc(NC(=S)NC(=O)c2cccnc2)cc1`, the Potency entry is “inactive”.
For `O=C(CN1C(=O)C2C3C=CC(C3)C2C1=O)Nc1nc(-c2ccccn2)cs1` (configuration not stated), the Potency result was “inactive”.
The same measure, in the same setting: in the case of `Cc1cccc(/C=N/NC(=O)CNc2cccc3ccccc23)n1` it was 14.1 µM (active); in that of `CCC(C(=O)NC1CCCCC1)N(C(=O)c1snc(C(N)=O)c1N)c1ccc(OC)cc1OC` (configuration not stated), “inactive”; in that of `Cc1ccc(CS(=O)Cc2ccc(C(=O)N3CCOCC3)o2)cc1` (configuration not stated), “inactive”.
Consider `COC(=O)Cn1cc(C(=O)c2cccs2)c2ccccc21`, for which the Potency entry is “inactive”.
With `CCOC(=O)c1ccc(NC(=S)Nc2cc(C)cc(C)n2)cc1`, the Potency was 2 µM (active).
In the case of `O=C(N/N=C/c1sc(N2CCCCC2)nc1-c1cccs1)c1cccnc1`, the Potency is 7.94 µM (active).
`C=CC[n+]1c(-c2ccc(C)cc2)csc1NNC(=O)Nc1ccccc1`: the Potency was 14.1 µM (active).
Still for that read-out and setting: in the case of `O=C(Nc1ccccc1)c1ccco1` it was “inactive”.
On the same count and under the same terms, in the case of `CCn1c(SCC(=O)Nc2ccc3c(c2)OCCO3)nnc1C(C)C` it was “inactive”; in that of `CCn1c(=S)sc2c(=O)n(CC(=O)Nc3ccc(OC)cc3)c(C)nc21`, “inactive”.
Take `CC(C)CCN(C(=O)c1csnn1)C(C(=O)NC1CCCC1)c1ccccc1` (configuration not stated): the Potency entry is “inactive”.
For the compound `C/C(=N\NC(=O)Cc1ccc(F)cc1)c1ccc(F)cc1`, the Potency result is “inactive”.
Still for that read-out and setting: in the case of `NC(=O)C1CCN(C(=O)c2ccc3c(=O)n(Cc4cccc(Br)c4)c(=S)[nH]c3c2)CC1` it was “inactive”; in that of `CC(=O)Nc1ccc(Oc2ccc3c(c2)C(=O)NC3=O)cc1`, “inactive”.
On to `COCc1ccc(C(=O)NC2CC(C)(C)Cc3c2cnn3-c2ccc(C)cc2)o1` (configuration not stated), for which the Potency entry is “inactive”.
For `Cc1cccc(N(C(=O)c2sc(C)nc2C)C(C(=O)NCC2CCCO2)c2ccccc2)c1` (configuration not stated), the Potency result was “inactive”.
On to `COc1ccc(-c2ccc(CNCCCN3CCOCC3)o2)cc1Cl`, for which the Potency result is “inactive”.
On to `COC(=O)c1sccc1NC(=O)c1ccc(Cl)cc1`, for which the Potency entry is “inactive”.
As to `O=C(C1CCN(Cc2ccc(Cl)cc2)CC1)N1CCN(Cc2ccc3c(c2)OCO3)CC1`, the Potency entry was “inactive”.
On to `CC(C)C(NC(=O)c1ccc(Cl)cc1)C(=O)O` (configuration not stated), for which the Potency entry is “inactive”.
For the compound `CCn1c(SCC(=O)NC2CCCC2)nnc1-c1ccoc1C`, the Potency entry was “inactive”.
Take `O=C(Nc1ccccc1C(=O)O)c1ccc(N2C(=O)C3CC=CCC3C2=O)cc1` (configuration not stated): the Potency entry is “inactive”.
Regarding `COc1cc(/C=C/CO)cc(OC)c1O[C@@H]1O[C@H](CO)[C@@H](O)[C@H](O)[C@H]1O`, the Potency result is “inactive”.
Turning to `COc1ccc(C(=O)N2CCCCC2C(=O)Nc2ccc(-n3nc(C)cc3C)cc2)o1` (configuration not stated), the Potency entry is “inactive”.
Regarding `CCOC(=O)NN1C(=O)c2ccccc2NC1c1ccccc1O` (configuration not stated), the Potency is 11.2 µM (active).
The same measure, in the same setting: in the case of `Oc1ccccc1C1=NN(c2ccccc2)C(c2ccccc2)C1` (configuration not stated) it was “inactive”.
For the compound `O=C(NCCc1ccccc1)c1ccc(OCCOc2ccccc2)cc1`, the Potency result was “inactive”.
Take `COc1ccc(/C=C(/CC(=O)Nc2ccc(C)cc2)c2nc3ccccc3s2)cc1`: the Potency entry was “inactive”.
On to `CCSc1nc2sc3c(c2c(=O)n1-c1ccc(C)cc1)CCN(C)C3`, for which the Potency result is “inactive”.
With `CC(C)CNC(=O)C(=O)NCc1ccccc1`, the Potency result is “inactive”.
On to `Cn1nc(-c2ccccc2)c2cc([N+](=O)[O-])ccc21`, for which the Potency result was “inactive”.
For the compound `Cc1nn(C(C)(C)C)c(OC(=O)CC(C)C)c1S(=O)(=O)c1ccccc1`, the Potency entry is “inactive”.
With `Cc1cccc(-n2cc(CN3CCN(C(=O)c4ncn[nH]4)CC3)c(-c3cccc(F)c3)n2)c1`, the Potency entry is “inactive”.
Same read-out and setting: in the case of `CCN1C(=S)N[C@@H](CCc2ccccc2)[C@H](C(=O)OC)[C@H]1C` it was “inactive and 2.24 µM (active)”; in that of `CCn1ccnc1CN(C)C(=O)c1cc(COc2ccc(-n3cncn3)cc2)on1`, “inactive”.
Consider `S=C(NCCC1=CCCCC1)Nc1ccccc1`, for which the Potency was 1.78 µM (active).
For `COCCOC(=O)C1=C(C)N=c2s/c(=C\c3cccs3)c(=O)n2C1c1cccs1` (configuration not stated), the Potency entry is “inactive”.
Still for that read-out and setting: in the case of `Cc1ccc2nc(-c3ccncc3)cc(C(=O)Nc3ccncc3)c2c1` it was “inactive”.
Still for that read-out and setting: in the case of `COc1cc(OC)c(NC(=O)C2CCCN2C(=O)OCc2ccccc2)cc1Cl` (configuration not stated) it was “inactive”.
In the case of `CCSc1nc2sc3c(c2c(=O)[nH]1)CC(C)(C)OC3`, the Potency entry is “inactive”.
As to `COc1ccc(C(=O)ON=C2c3ccccc3-c3ccccc32)cc1OC`, the Potency entry is “inactive”.
Turning to `CN(CCNC(=O)c1cc2c(-c3ccccc3F)nn(C)c2s1)C1CCCCC1`, the Potency entry is “inactive”.
Turning to `CC1CCC(NC(=O)CN(C)S(=O)(=O)c2ccc3c(c2)c(=O)n(C)c(=O)n3C)CC1` (configuration not stated), the Potency entry was “inactive”.
As to `Cc1ccccc1N(C(=O)CNC(=O)c1cccs1)C(C(=O)NC1CCCC1)c1ccncc1` (configuration not stated), the Potency entry was “inactive”.
`Cc1cc(CN(C)C(=O)c2cc(COc3ccc(C)c(C)c3)on2)n[nH]1`: the Potency result is “inactive”.
Turning to `C/[N+]([O-])=C\c1ccc([N+](=O)[O-])o1`, the Potency is 11.2 µM (active).
Regarding `CC(=O)c1nc2ccccc2n1Cc1ccccc1`, the Potency result is “inactive”.
As to `CCOc1ccc(CCNC(=O)CCc2nnc3ccc(N4CCCC4)nn23)cc1OCC`, the Potency result was “inactive”.
Still for that read-out and setting: in the case of `Cc1cccc(NC(=O)c2nc[nH]c2C(=O)NCC(=O)OCc2ccccc2)c1` it was 12.6 µM (active); in that of `CCCCNC(=S)N/N=C1\CCCCc2ccccc21`, 2 µM (active).
For `COc1ccc2[nH]cc(/C=C(/C#N)S(=O)(=O)c3ccccc3)c2c1`, the Potency was 7.08 µM (active).
As for `Cc1cccc(CNS(=O)(=O)c2ccc(-c3cnc(C4CC4)o3)cc2)c1`, the Potency entry is “inactive”.
On the same count and under the same terms, in the case of `O=C(C[n+]1ccccc1)N/N=C/c1ccc(O)cc1` it was “inactive”.
Still for that read-out and setting: in the case of `CN1CCN(C(=O)c2ccccc2NC(=O)COc2ccccc2Cl)CC1` it was “inactive”; in that of `CC(=O)c1c(C)oc2ccc(NS(=O)(=O)c3ccccc3)cc12`, “inactive”.
On to `O=C(CN(c1cc(C(F)(F)F)ccc1Cl)S(=O)(=O)c1ccccc1)NCc1cccnc1`, for which the Potency entry was “inactive”.
Turning to `CCCCNC(=O)N(O)C1N(/N=C/c2ccccc2O)C(=S)SC1(C)C` (configuration not stated), the Potency was 11.2 µM (active).
Take `COc1ccccc1NC(=O)CCN1CCN(c2ccc(Cl)cc2)CC1`: the Potency result is “inactive”.
Same read-out and setting: in the case of `Cc1c(C)c(C)c(S(=O)(=O)NCCc2ccccn2)c(C)c1C` it was “inactive”.
In the case of `COCC(C)n1c(C)cc(C(=O)CSc2cc(C)c3ccccc3n2)c1C` (configuration not stated), the Potency entry was “inactive”.
Regarding `COC(=O)CN1C(=O)[C@H]2[C@@H](/C=C/c3ccccc3)N3C(=O)CN(Cc4ccccc4)C(=O)[C@@]3(Cc3ccccc3)[C@H]2C1=O`, the Potency result is “inactive”.
As to `Cc1cc(-c2csc(N)n2)c(C)n1Cc1ccccc1`, the Potency entry was “inactive”.
As for `CCc1cccc(CC)c1NC(=S)Nc1ccc2cn[nH]c2c1`, the Potency result was “inactive”.
For the compound `CC1CCN(S(=O)(=O)c2ccc3c(ccn3CC(=O)O)c2)CC1`, the Potency entry is “inactive”.
